Experimental data as given in paper PMC7862700, “An all-to-all approach to the identification of sequence-specific readers for epigenetic DNA modifications on cytosine”.

Columns and labels:
Test in all cases: DAPPL (digital affinity profiling via proximity ligation, sequencing); 10 mM Tris-HCl pH 7.5, 50 mM NaCl, 1 mM DTT, 4% glycerol, room temperature, 30 min; GST-TFs on glutathione beads, 16-mer random dsDNA library, 0.1% formaldehyde crosslink after washing; high values mean tight binding
FEV = target: T1, FEV (Homo sapiens, UniProt Q99581 1-238); conditions: protein: recombinant; tags: N-terminal GST; dsDNA, one strand shown
T1 sequence: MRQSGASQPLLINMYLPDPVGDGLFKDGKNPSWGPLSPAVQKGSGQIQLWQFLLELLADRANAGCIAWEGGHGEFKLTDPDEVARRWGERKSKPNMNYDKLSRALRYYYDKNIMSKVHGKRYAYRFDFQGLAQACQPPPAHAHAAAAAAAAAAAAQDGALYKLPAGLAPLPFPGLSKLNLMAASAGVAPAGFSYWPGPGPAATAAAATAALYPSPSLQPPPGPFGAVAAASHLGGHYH
In short: (§1)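 Binding signal is each hexamer's read frequency for a factor divided by its frequency in the tag-only sample. The factors were GST-fused human transcription factors from yeast, captured on glutathione beads, DNA-barcoded and pooled with that sample. Pools were incubated with 200 nmole of a random double-stranded 16-mer DNA library in Tris/NaCl/DTT/glycerol buffer at room temperature for 30 min, then washed, crosslinked with 0.1% formaldehyde, proximity-ligated with BsaI/T4 ligase (1 h, 37 °C), PCR-amplified and sequenced on an Illumina NextSeq500.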

ETV5 = ETV5 (Homo sapiens, UniProt P41161 1-510); conditions: protein: recombinant; tags: N-terminal GST; dsDNA, one strand shown
In short: as §1

HSF1 = HSF1 (Homo sapiens, UniProt Q00613 1-529); conditions: protein: recombinant; tags: N-terminal GST; chain copies: 3; dsDNA, one strand shown
In short: as §1

ELF4 = ELF4 (Homo sapiens, UniProt Q99607 1-663); conditions: protein: recombinant; tags: N-terminal GST; dsDNA, one strand shown
In short: as §1

ELK4 = target: T2, ELK4 (Homo sapiens, UniProt P28324-2 1-405); conditions: protein: recombinant; tags: N-terminal GST; dsDNA, one strand shown
T2 sequence: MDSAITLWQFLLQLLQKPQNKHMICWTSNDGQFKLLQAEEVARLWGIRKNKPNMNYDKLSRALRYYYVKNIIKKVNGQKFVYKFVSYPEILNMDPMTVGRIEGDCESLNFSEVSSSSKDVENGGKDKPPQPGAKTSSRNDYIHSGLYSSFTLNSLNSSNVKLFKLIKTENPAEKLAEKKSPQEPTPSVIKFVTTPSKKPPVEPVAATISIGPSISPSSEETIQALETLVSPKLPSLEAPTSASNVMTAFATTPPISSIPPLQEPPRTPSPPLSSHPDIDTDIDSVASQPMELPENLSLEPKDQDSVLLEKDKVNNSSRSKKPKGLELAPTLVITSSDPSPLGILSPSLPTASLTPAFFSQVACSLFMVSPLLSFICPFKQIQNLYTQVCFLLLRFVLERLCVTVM
In short: as §1

ETV2 = target: T3, ETV2 (Homo sapiens, UniProt O00321 1-342); conditions: protein: recombinant; tags: N-terminal GST; dsDNA, one strand shown
T3 sequence: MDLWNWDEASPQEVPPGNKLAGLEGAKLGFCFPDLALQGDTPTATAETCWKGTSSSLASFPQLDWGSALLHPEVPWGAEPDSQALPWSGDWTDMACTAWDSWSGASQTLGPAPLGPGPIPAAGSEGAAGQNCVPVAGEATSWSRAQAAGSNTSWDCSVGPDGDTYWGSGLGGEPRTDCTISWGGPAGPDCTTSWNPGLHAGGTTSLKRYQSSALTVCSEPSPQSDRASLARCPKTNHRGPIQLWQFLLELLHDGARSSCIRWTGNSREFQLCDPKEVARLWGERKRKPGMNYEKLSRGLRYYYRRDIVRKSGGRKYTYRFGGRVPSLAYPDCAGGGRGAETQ
In short: as §1

ELF3 = target: T4, ELF3 (Homo sapiens, UniProt P78545 1-371); conditions: protein: recombinant; tags: N-terminal GST; dsDNA, one strand shown
T4 sequence: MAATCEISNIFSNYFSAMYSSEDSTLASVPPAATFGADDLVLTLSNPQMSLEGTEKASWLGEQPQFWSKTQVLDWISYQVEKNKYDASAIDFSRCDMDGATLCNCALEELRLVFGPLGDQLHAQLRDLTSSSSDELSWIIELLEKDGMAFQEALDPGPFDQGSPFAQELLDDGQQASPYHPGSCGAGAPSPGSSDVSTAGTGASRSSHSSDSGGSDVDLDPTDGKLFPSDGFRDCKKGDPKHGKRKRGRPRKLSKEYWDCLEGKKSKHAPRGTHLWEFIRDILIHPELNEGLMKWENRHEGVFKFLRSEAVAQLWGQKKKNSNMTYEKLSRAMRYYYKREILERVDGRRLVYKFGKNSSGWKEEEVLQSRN
In short: as §1

CRX = CRX (Homo sapiens, UniProt O43186 1-299); conditions: protein: recombinant; tags: N-terminal GST; dsDNA, one strand shown
In short: as §1

ETV1 = ETV1 (Homo sapiens, UniProt P50549 1-477); conditions: protein: recombinant; tags: N-terminal GST; dsDNA, one strand shown
In short: as §1

ERF = target: T5, ERF (Homo sapiens, UniProt P50548 1-548); conditions: protein: recombinant; tags: N-terminal GST; dsDNA, one strand shown
T5 sequence: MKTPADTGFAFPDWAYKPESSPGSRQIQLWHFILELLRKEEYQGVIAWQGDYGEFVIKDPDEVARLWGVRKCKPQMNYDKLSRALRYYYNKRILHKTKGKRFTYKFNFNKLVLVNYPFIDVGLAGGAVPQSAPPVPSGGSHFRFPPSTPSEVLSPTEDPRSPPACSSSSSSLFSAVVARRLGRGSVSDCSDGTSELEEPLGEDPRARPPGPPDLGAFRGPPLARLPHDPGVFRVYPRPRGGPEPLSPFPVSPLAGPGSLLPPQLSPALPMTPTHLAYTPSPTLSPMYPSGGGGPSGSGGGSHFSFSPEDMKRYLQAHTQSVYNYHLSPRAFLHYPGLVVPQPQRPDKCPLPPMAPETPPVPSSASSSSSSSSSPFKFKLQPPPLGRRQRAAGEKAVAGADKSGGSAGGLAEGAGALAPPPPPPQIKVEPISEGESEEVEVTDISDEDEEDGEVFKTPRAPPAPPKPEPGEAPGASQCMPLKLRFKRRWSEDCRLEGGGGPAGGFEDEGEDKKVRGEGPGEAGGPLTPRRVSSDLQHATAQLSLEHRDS
In short: as §1

ETV3L = target: T6, ETV3L (Homo sapiens, UniProt Q6ZN32 1-361); conditions: protein: recombinant; tags: N-terminal GST; dsDNA, one strand shown
T6 sequence: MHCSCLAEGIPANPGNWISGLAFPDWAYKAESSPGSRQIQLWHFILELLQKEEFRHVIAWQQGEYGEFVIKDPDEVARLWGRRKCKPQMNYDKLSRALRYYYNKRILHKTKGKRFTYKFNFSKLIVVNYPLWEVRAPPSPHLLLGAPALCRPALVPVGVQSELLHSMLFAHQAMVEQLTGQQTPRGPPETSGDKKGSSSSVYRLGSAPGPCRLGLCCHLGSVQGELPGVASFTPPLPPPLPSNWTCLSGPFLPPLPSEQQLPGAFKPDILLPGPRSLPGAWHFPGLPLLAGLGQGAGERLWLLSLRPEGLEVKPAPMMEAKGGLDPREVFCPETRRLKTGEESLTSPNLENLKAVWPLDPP
In short: as §1

ETS2 = target: T7, ETS2 (Homo sapiens, UniProt P15036 1-469); conditions: protein: recombinant; tags: N-terminal GST; dsDNA, one strand shown
T7 sequence: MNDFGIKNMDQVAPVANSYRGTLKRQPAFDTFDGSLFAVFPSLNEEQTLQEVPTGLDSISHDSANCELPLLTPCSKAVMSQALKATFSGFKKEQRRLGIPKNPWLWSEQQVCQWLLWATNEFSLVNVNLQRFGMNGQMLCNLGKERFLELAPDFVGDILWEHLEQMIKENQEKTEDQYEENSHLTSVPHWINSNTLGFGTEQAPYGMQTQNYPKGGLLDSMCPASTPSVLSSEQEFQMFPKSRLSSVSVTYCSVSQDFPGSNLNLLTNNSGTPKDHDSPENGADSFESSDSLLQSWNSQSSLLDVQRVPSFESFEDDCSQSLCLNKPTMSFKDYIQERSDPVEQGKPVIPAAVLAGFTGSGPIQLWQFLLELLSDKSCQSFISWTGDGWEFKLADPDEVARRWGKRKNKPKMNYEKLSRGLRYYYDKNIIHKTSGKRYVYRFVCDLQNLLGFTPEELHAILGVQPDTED
In short: as §1

SPDEF = target: T8, SPDEF (Homo sapiens, UniProt O95238 1-335); conditions: protein: recombinant; tags: N-terminal GST; dsDNA, one strand shown
T8 sequence: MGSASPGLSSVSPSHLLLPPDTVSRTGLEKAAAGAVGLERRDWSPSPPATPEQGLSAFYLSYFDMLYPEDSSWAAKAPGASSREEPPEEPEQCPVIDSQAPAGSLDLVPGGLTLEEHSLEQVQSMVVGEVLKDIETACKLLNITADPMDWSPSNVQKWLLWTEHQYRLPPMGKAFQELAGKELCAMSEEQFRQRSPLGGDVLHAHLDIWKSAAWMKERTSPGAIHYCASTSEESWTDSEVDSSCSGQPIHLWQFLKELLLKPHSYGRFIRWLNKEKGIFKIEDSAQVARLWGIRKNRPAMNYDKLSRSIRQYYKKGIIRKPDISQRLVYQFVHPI
In short: as §1

ETV7 = target: T9, ETV7 (Homo sapiens, UniProt Q9Y603 1-341); conditions: protein: recombinant; tags: N-terminal GST; dsDNA, one strand shown
T9 sequence: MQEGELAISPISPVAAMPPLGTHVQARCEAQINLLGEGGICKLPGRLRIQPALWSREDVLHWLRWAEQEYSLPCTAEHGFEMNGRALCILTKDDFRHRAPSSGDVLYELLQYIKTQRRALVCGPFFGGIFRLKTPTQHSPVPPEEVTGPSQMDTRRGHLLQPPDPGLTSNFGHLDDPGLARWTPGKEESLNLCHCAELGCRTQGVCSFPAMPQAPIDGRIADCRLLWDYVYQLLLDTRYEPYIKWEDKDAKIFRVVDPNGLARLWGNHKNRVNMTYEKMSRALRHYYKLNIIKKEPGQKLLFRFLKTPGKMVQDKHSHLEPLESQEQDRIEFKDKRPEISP
In short: as §1

ELF5 = target: T10, ELF5 (Homo sapiens, UniProt Q9UKW6-2 1-255); conditions: protein: recombinant; tags: N-terminal GST; dsDNA, one strand shown
T10 sequence: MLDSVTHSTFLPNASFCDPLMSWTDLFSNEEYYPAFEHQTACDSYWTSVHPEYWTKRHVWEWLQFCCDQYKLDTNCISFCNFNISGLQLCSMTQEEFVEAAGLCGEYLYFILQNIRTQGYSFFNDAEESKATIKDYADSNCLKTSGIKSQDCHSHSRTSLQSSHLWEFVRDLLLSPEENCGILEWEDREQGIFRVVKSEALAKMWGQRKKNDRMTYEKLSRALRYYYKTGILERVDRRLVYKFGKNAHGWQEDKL
In short: as §1

ETV3 = target: T11, ETV3 (Homo sapiens, UniProt P41162-2 1-143); conditions: protein: recombinant; tags: N-terminal GST; dsDNA, one strand shown
T11 sequence: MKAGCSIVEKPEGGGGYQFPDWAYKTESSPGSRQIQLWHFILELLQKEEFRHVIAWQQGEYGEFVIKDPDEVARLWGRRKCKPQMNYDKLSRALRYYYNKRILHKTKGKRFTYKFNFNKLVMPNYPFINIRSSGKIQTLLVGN
In short: as §1

ETV6 = ETV6 (Homo sapiens, UniProt P41212 1-452); conditions: protein: recombinant; tags: N-terminal GST; dsDNA, one strand shown
In short: as §1

HSF1, sequence (Q00613 whole entry): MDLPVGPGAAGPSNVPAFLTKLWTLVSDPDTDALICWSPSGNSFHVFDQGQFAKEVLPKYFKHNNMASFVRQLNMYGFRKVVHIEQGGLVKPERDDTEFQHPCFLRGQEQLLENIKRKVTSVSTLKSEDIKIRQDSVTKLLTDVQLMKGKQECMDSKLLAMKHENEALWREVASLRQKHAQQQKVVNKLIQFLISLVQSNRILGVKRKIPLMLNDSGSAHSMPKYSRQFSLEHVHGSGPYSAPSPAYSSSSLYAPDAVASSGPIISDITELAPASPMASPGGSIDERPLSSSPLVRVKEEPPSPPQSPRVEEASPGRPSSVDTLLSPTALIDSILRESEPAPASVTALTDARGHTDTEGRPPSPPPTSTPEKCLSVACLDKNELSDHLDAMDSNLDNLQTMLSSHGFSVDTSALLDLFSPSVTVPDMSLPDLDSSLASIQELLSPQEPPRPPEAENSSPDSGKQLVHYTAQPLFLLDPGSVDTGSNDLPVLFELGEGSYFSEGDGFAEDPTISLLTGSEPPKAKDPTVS
ELF4, sequence (Q99607 whole entry): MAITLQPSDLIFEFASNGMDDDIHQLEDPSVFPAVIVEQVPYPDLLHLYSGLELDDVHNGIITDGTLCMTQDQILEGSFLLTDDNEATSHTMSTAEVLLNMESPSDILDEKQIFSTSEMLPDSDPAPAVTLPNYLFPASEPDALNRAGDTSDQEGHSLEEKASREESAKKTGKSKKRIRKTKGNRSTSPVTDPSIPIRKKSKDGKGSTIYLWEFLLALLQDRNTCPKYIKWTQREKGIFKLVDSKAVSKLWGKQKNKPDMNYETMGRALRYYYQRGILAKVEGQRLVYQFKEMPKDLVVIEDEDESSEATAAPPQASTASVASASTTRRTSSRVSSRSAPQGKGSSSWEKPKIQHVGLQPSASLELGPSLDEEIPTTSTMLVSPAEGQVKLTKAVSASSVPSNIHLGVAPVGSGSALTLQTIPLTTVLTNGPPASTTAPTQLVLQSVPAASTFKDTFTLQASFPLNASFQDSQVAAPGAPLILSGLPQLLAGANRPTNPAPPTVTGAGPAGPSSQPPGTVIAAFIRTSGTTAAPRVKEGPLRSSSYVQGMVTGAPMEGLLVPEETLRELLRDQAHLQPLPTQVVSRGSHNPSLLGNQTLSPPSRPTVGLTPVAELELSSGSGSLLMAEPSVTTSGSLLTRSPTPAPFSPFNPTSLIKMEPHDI
ETV1, sequence (P50549 whole entry): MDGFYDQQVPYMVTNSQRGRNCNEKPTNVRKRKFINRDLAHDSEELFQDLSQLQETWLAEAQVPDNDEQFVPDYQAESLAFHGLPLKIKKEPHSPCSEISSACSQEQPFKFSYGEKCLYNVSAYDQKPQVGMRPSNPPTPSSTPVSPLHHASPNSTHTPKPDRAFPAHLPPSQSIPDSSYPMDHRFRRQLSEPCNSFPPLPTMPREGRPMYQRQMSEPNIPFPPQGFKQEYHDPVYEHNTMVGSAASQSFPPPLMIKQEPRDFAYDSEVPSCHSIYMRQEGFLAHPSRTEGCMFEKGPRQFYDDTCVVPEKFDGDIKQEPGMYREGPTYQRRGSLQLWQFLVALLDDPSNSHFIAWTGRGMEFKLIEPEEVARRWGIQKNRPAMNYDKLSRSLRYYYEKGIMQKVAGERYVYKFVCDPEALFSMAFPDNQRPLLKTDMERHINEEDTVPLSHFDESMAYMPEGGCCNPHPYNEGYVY
ETV6, sequence (P41212 whole entry): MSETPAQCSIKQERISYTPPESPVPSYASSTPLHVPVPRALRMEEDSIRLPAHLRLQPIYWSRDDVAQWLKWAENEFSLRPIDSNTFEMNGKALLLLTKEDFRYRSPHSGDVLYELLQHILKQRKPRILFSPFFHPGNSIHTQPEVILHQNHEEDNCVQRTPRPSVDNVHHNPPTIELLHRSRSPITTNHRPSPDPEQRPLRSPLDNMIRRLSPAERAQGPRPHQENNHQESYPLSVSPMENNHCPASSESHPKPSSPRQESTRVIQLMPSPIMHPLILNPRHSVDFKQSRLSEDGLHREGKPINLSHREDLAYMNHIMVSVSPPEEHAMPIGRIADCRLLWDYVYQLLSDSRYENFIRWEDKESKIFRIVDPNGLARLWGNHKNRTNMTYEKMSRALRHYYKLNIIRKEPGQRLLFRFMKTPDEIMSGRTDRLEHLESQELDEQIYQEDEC
CRX, sequence (O43186 whole entry): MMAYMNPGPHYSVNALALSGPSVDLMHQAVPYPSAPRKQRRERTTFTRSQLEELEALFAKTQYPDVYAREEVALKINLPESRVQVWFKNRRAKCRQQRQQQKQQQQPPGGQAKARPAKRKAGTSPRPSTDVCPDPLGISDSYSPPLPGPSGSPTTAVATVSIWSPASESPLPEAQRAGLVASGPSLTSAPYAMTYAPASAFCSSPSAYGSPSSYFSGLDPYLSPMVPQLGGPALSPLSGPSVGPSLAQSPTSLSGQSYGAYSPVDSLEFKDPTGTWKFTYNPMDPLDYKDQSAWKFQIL
ETV5, sequence (P41161 whole entry): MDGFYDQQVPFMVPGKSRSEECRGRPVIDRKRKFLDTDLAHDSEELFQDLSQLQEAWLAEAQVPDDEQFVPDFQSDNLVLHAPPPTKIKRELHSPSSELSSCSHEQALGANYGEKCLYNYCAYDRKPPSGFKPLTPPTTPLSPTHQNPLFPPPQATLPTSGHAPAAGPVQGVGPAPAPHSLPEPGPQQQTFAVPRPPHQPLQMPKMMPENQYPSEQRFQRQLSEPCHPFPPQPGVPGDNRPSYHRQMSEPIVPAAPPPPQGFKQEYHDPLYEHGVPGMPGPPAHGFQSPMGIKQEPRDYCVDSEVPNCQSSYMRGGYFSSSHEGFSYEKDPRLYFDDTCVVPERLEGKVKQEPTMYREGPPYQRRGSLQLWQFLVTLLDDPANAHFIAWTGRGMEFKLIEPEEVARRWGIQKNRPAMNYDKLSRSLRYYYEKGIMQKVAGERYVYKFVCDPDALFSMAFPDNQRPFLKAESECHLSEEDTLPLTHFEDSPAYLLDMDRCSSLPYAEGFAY

Q: For TAAAGA, which binding signal (FEV) is on record?
A: The binding signal was 1.09 fold enrichment (6-mer frequency, TF over GST control).

Q: And the binding signal (ETV5)?
A: Its binding signal is 1.07 fold enrichment (6-mer frequency, TF over GST control).

Q: And the binding signal (HSF1)?
A: The binding signal was 1.56 fold enrichment (6-mer frequency, TF over GST control).

Q: And the binding signal (ELF4)?
A: The binding signal was 1.07 fold enrichment (6-mer frequency, TF over GST control).

Q: What about the binding signal (ELK4) of the same sequence?
A: The binding signal was 1.11 fold enrichment (6-mer frequency, TF over GST control).

Q: What about the binding signal (ETV2) of the same sequence?
A: Its binding signal is 1.13 fold enrichment (6-mer frequency, TF over GST control).

Q: What about the binding signal (ELF3) of the same sequence?
A: The binding signal was 1.2 fold enrichment (6-mer frequency, TF over GST control).

Q: And the binding signal (CRX)?
A: The binding signal was 1.85 fold enrichment (6-mer frequency, TF over GST control).

Q: And the binding signal (ETV1)?
A: Its binding signal is 1.11 fold enrichment (6-mer frequency, TF over GST control).

Q: What about the binding signal (ERF) of the same sequence?
A: Its binding signal is 1.23 fold enrichment (6-mer frequency, TF over GST control).

Q: What about the binding signal (ETV3L) of the same sequence?
A: Its binding signal is 1.12 fold enrichment (6-mer frequency, TF over GST control).

Q: What about the binding signal (ETS2) of the same sequence?
A: The binding signal was 1.08 fold enrichment (6-mer frequency, TF over GST control).

Q: What about the binding signal (SPDEF) of the same sequence?
A: The binding signal was 1.04 fold enrichment (6-mer frequency, TF over GST control).

Q: What about the binding signal (ETV7) of the same sequence?
A: The binding signal was 1.08 fold enrichment (6-mer frequency, TF over GST control).

Q: And the binding signal (ELF5)?
A: The binding signal was 1.05 fold enrichment (6-mer frequency, TF over GST control).

Q: And the binding signal (ETV3)?
A: Its binding signal is 1.08 fold enrichment (6-mer frequency, TF over GST control).

Q: And the binding signal (ETV6)?
A: Its binding signal is 1.06 fold enrichment (6-mer frequency, TF over GST control).
